HCMV antiviral – inhibitors of human cytomegalovirus. HFF cells, HCMV-luciferase reporter, 72 h; hits give low values. activity change, negative = inhibition, % at 57.5 µM. 410,000 compounds, 4.5% hits; in the data active = activity change below about -60%; inconclusive = no clear call, values can overlap the other calls; inactive = above about -39%
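Two compound doses tested in HFFs infected with HCMV-luciferase, MOI 1 PFU/cell, 72 h at 37C. Lysate luminescence read with OneGlo; data normalized against buffer-only and 10uM Salinomycin inhibitor controls.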
AmpC no deterg – AmpC beta-lactamase inhibition without detergent | P00811 | AmpC nitrocefin hydrolysis, absorbance 480 nm, 0.0001% Triton | Potency, µM (titrated, usually from 57.1 µM), actives largely listed as inhibitors | 330,000 compounds, 0.52% hits; also: nearly all actives have a fitted effect of over 20% in size
Target sequence (P00811 whole entry, looked up): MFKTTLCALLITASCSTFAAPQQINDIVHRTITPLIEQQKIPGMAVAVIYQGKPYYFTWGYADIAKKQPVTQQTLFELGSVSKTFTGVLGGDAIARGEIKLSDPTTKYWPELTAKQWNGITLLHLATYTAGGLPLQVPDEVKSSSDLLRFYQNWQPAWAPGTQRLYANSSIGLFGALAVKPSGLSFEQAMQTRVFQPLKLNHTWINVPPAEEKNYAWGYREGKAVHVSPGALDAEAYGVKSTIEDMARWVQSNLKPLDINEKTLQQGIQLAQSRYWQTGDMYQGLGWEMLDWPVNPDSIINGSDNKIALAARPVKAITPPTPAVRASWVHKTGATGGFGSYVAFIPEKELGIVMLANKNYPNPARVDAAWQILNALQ
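AmpC (5.3 nM in the dispensed reagent) in 20 mM phosphate pH 7.0 with 0.01% (detergent screen) or 0.0001% Triton X-100 was preincubated with compounds for 15 min at room temperature. Nitrocefin was then added from an 800 uM solution, and hydrolysis was followed at 480 nm.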
HCV inhibitor – inhibitors of hepatitis C virus infection. Huh7.5.1 HCVcc-Cre infection, luciferase reporter, 44 h. Potency, µM (doses to about 41.8 µM), actives largely listed as inhibitors. 340,000 compounds, 3.4% hits
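Infectious HCV cell culture screen: compound-treated cells (1,000/well, pre-plated 4 h) are infected with HCVcc-Cre at roughly 0.5 moi and grown 44 h. Infection is quantified by luciferase signal after 15 min substrate incubation at room temperature.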
FMDV antiviral – foot and mouth disease virus antiviral activity; FMDV antiviral cell-based qHTS; Potency, µM (series often up to 57.9 µM), actives largely listed as inhibitors; 410,000 compounds, 1.2% hits; AID 1159524; calls by dose curve; tested in HEK293T cells; also: read-out not given here; nearly all actives have a fitted effect of over 45% in size
AmpC inh detg – blocks E. coli AmpC beta-lactamase in detergent assay | Potency, µM (doses to about 114 µM), usual class: inhibitors | 370,000 compounds, 0.041% hits | AmpC hydrolysis of nitrocefin, absorbance 480 nm, 0.01% Triton | AID 485294 | P00811; also: nearly all actives have a fitted effect of over 25% in size
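20 mM phosphate pH 7.0 + 0.01% (detergent screen) or 0.0001% Triton X-100; 5.3 nM AmpC reagent; cpd preinc 15 min RT; nitrocefin (800 uM stock) to start; A480 q20 s × 4 min; Activity was normalised to no-enzyme and no-compound control wells.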
Numbers stand for hits; – = inactive; ? = inconclusive; · = no result shown; [ ] = remark or other dose. A selection: hits, their analogues and other compounds. The true share with any hit is near 7.3%. Unless noted, calls follow the shape of the dose curve; as a rule, active = well fitted curve in the direction sought with a large enough effect; inconclusive = small, poorly fitted or top-dose-only effect, or another doubt; inactive = no such curve, though single readings can be large; an effect the other way counts as inactive or inconclusive.

SMILES	HCMV antiviral	AmpC no deterg	HCV inhibitor	FMDV antiviral	AmpC inh detg
O=C(O)C1=CC[C@@H](c2ccc(Cl)cc2)N(S(=O)(=O)c2ccc(Cl)cc2)[C@H]1c1ccc(Br)cc1	–	–	–	?	·
CC(=O)c1cnn(-c2ccccc2)c1C	–	–	–	–	–
O=C(N/N=C(\CC(=O)c1cccs1)C(F)(F)F)c1ccncc1	-76	–	?	–	–
COc1ccc(C2(c3ccc(OC)cc3)NC(=O)N(CC(=O)NC3(C#N)CCCC3)C2=O)cc1	–	–	–	–	?
COCCn1c(C)cc(O)c(C(c2ccccc2)N2CCN(C)CC2)c1=O (stereo unspecified)	–	·	·	–	–
CCOC(=O)c1c(C)n(C)c2ccc(O)c(CN(C)C)c12	?	–	–	–	–
COc1ccccc1CC(=O)Nc1ccc(S(=O)(=O)N2CCOCC2)cc1	–	–	?	–	–
CCOC(=O)c1c(N)sc(C(=O)Nc2ccccc2)c1C	–	–	11µM	–	–
Cc1ccccc1C1(CC(=O)N2CCOCC2)CC(=O)N(Cc2cccnc2)C1=O (stereo unspecified)	·	·	·	–	·
COc1cccc(CN(C)C(=O)/C=C/c2ccc(S(=O)(=O)N3CCCCCC3)cc2)c1	–	–	?	?	–
CCCCCCC(NC(=O)Cc1ccc2ccccc2c1)C(=O)O (stereo unspecified)	–	–	–	–	·
O=C(COc1ccccc1F)Nc1ccc2nc(SCC(=O)N3CCOCC3)sc2c1	-68	·	·	?	–
Cc1ccc(O)c(NC(=O)c2cc3nc4c(c(C(F)(F)F)n3n2)CCc2ccccc2-4)c1	–	–	–	?	–
CCOC(=O)C(C)N1C(=O)S/C(=C/c2cc(C)n(-c3ccncc3)c2C)C1=O (stereo unspecified)	–	–	10µM	–	–
CC(=O)Nc1ccc(NC(=O)C(C)OC(=O)CSc2ccc(Br)cc2C)cc1 (stereo unspecified)	–	–	–	–	–
O=c1cc(CO)oc(C(Nc2ccccn2)c2ccccc2F)c1O (stereo unspecified)	–	·	–	–	·
COc1ccc2nc(NN=C(C)c3ccccn3)cc(C)c2c1	-99	·	?	–	·
CN(C(=O)c1cccc(NC(=O)Cc2ccc(NC(=O)C3CCCN(C(=O)C4CCCC4)C3)cc2)c1)C1CCCC1 (stereo unspecified)	–	·	10µM	?	·
CC1N(C)c2cc(NC(=O)c3ccco3)ccc2C1(C)C (stereo unspecified)	-70	–	–	–	–
CCOC(=O)C1=C(COC(=O)CCC(=O)c2ccc(C)cc2)NC(=O)NC1C (stereo unspecified)	–	–	–	–	–
CN(C)CCCNC(=O)C(=O)Nc1cc2c3c(c1)CCC(=O)N3CCC2	–	–	–	–	–
O=C(CCCn1c(=O)[nH]c2ccc(Br)cc2c1=O)N1CCN(c2cccc(Cl)c2)CC1	-100	·	·	–	–
Cc1ccc(-c2noc(-c3ccoc3C)n2)cc1	–	–	–	–	–
CC(C)(C)CC(C)(C)NC(=O)C(=O)c1cccnc1	–	·	·	·	·
COc1ccc(CN2CCOc3c(O)cc(-c4cc(C)c5ccc(F)cc5n4)cc3C2)c(O)c1	·	·	·	–	·
SMILES	HCMV antiviral	AmpC no deterg	HCV inhibitor	FMDV antiviral	AmpC inh detg
Cc1ccsc1CN(C)CC(=O)Nc1ccc([N+](=O)[O-])cc1Cl	?	–	13µM	–	–
O=C(COC(=O)c1ccccc1[N+](=O)[O-])c1ccc(C2CCCCC2)cc1	?	–	–	11µM	–
CCc1ccc(CNC(=O)c2cc3c(C)nc4ccccc4c3o2)cc1	-64	–	11µM	?	–
COc1ccc(CNC(=O)Nc2cccc(C(F)(F)F)c2)cc1OC	?	–	–	–	?
CC(=O)CCC1C2C(O)C(C(C)C)C(OC(=O)/C=C/c3ccccc3)CC12C (stereo unspecified)	–	–	–	?	–
COc1ccc(N2CCN(C(=O)c3cccc(S(=O)(=O)N4CCc5ccccc54)c3)CC2)cc1	–	–	?	–	·
COc1ccc(C=NNC(=O)CCCC(=O)NN=Cc2ccc(OC)c(OC)c2)cc1OC	–	·	–	–	·
O=S(=O)(c1cc(C(F)(F)F)ccc1Cl)N1CCN(c2ncnc3ccccc23)CC1	-82	–	14µM	?	–
COc1ccc2oc(C(=O)NCc3cc(OC)c(OC)cc3OC)c(C)c2c1	–	–	16µM	?	–
COc1ccc(NC(=O)c2c(-c3ccc(C)cc3)nnc3ccccc23)cc1OC	–	·	·	–	–
O=C(NCCc1ccccc1)c1cc(-c2cccc(Cl)c2)on1	–	·	·	–	–
O=C(C1CCC1)N1CCN(c2ccnc3cc(Cl)ccc23)CC1	-87	–	?	–	–
COc1ccccc1CNC(=O)COC(=O)c1cccc(S(=O)(=O)N2CCCCC2)c1	–	–	–	–	–
O=C(/C=C/c1ccco1)Oc1cccc2cccnc12	-72.2	–	?	–	–
C=CCN1C(C(=O)OCC)CSCCS1(=O)=O (stereo unspecified)	–	·	·	·	·
O=C(OCc1ccccc1)N1CCC2CC1c1ccc(-c3cccc(F)c3)cc12 (stereo unspecified)	–	·	·	–	·
Cc1ccc(CNc2ncnc3sc(C(=O)N4CCC[C@H]4C(N)=O)c(C)c23)o1	·	·	·	–	·
COc1ccccc1CN1CCNC(=O)C1CC(=O)N(C)Cc1nc(C)cs1 (stereo unspecified)	–	–	–	–	?
O=C1/C(=C/c2ccccc2O)SC(=S)N1Cc1cccnc1	-78	–	–	32µM	–
O=C(c1cc([N+](=O)[O-])ccc1N1CCOCC1)N1CCN(c2ccccc2)CC1	-87	–	·	·	–
Cc1ccc(NC(=O)CCn2c(=O)c3cccn3c3ccccc32)c(C)c1	?	–	?	?	?
O=C(CCCN1C(=O)S/C(=C\C=C\c2ccccc2)C1=O)Nc1ccc(O)cc1	–	–	12.6µM	–	–
COc1ccc2[nH]c(C(=O)N/N=C/c3ccc(OC)c(O)c3)cc2c1	-74.0	–	–	–	–
O=C(/C=C/c1ccc(Br)cc1)c1ccc(NC(=O)c2ccco2)cc1	–	–	?	–	–
Cn1cnc(CCNC(=O)[C@@H]2[C@@H](CO)[C@@H]3Cn4c(cccc4=O)[C@H]2N3C(=O)Nc2ccccc2)c1	–	·	·	·	·
COc1ccc(C(=O)C(Nc2ccccc2)C(=O)Nc2ccc3ccccc3c2)cc1 (stereo unspecified)	–	·	·	·	·
COc1cccc(CNc2ncnc3cc(Cl)ccc23)c1	?	–	11.2µM	?	–

Bioassay records from PubChem.
